Over roughly 33,000 sequences, “E-score (-0.5 to 0.5)” has its median near -0.054; the highest 2% begin near 0.35. The sample holds the highest values, similar sequences and a random draw of the others, so the mix is not that of the screen.

The assay has as its target T1, Stb5 (UniProt P38699).
T1 sequence: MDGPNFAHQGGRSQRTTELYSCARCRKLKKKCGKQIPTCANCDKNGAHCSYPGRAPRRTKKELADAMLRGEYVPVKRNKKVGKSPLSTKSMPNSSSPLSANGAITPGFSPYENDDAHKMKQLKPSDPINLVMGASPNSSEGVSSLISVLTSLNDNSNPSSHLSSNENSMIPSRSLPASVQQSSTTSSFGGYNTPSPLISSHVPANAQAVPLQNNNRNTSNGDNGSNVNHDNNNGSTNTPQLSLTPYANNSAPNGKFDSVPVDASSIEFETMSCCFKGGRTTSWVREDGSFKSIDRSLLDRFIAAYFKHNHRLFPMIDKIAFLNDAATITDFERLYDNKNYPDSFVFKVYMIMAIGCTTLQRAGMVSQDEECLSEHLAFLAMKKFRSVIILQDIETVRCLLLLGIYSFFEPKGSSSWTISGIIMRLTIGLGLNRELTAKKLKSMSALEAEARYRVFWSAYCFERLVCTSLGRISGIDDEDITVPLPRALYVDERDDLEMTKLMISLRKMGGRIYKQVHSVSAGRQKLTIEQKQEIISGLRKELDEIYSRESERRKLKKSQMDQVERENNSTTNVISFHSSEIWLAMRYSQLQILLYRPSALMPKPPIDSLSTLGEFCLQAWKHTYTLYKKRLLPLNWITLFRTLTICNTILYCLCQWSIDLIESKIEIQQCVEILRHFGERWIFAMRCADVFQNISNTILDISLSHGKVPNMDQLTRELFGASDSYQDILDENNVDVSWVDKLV
Briefly: PBM E-score (8-mer binding enrichment) (E-score (-0.5 to 0.5)); higher = stronger / more preferred TF binding. As to conditions: protein concentration: 200 nM; construct: GST-full length. Here is the method: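 Universal 'all 10-mer' protein binding microarrays (Agilent AMADID 015681) probed with GST-tagged S. cerevisiae TFs (full-length or DBD) made by in vitro transcription/translation (PURExpress), about 100-200 nM. Bound TF was detected with fluorescent anti-GST. Each ungapped 8-mer (which stands for itself and its reverse complement) is scored by the PBM enrichment score (E-score), a modified Wilcoxon-Mann-Whitney statistic from -0.5 to +0.5, computed with the Universal PBM Analysis Suite. Scale: above 0.35 generally sequence-specific binding.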
GAGTTCGC: the “PBM E-score” value was 0.0473.

As for ATCGGATA, the “PBM E-score” value is 0.19.

On to GGCTCGAC, for which the “PBM E-score” value worked out at -0.113.

GCGTCGGA: the “PBM E-score” value stood at 0.345.

Take ACCCACGT: the “PBM E-score” value was -0.257.

In the case of ACCCCGAA, the “PBM E-score” value came to 0.37.

As for CGGGCTCC, the “PBM E-score” value amounted to 0.0609.

Regarding AGGCAATA, the “PBM E-score” value is -0.0408.

Turning to ACGCCTAT, the “PBM E-score” value is -0.198.

On to AATTCCCA, for which the “PBM E-score” value was -0.261.

Consider TCAAGTAA, for which the “PBM E-score” value is -0.0626.

As for CCCCGCTC, the “PBM E-score” value was determined as 0.371.

Consider ACGCTTTC, for which the “PBM E-score” value was found to be -0.205.

As to CCATCGCG, the “PBM E-score” value came to 0.195.

In the case of CCACCGTC, the “PBM E-score” value was determined as 0.246.

ATAAATCG: the “PBM E-score” value is 0.0618.

For GGTTGGAC, the “PBM E-score” value is -0.0385.

Take CTTCAGTC: the “PBM E-score” value amounted to -0.0437.

Consider ATTATCCC, for which the “PBM E-score” value is 0.0778.

Consider CCAACCTC, for which the “PBM E-score” value is -0.111.

Turning to TCGTTAGA, the “PBM E-score” value is -0.147.

CATGTCCG: the “PBM E-score” value stood at 0.273.

For AGCAACCA, the “PBM E-score” value is -0.068.

In the case of ACCGTCTC, the “PBM E-score” value is 0.0885.

In the case of CTCATGCC, the “PBM E-score” value was -0.103.

Take AGTACCCG: the “PBM E-score” value was 0.0305.

For CGGATTTC, the “PBM E-score” value amounted to 0.223.

As to GTATGGTA, the “PBM E-score” value amounted to -0.168.

Turning to AATACTGC, the “PBM E-score” value worked out at -0.0596.

Turning to ATAGCACA, the “PBM E-score” value is -0.124.

On to CGGTGCCA, for which the “PBM E-score” value was found to be 0.414.

On to ATAATCCC, for which the “PBM E-score” value stood at 0.389.

As for CGGTCGGA, the “PBM E-score” value was 0.313.

With AACGGCAG, the “PBM E-score” value was 0.107.

Take ATCCCCGG: the “PBM E-score” value came to 0.379.

Regarding GCCCGCCA, the “PBM E-score” value came to 0.284.

Take AACCGCCG: the “PBM E-score” value turned out to be 0.362.

With CTGACAGA, the “PBM E-score” value was -0.0917.

Turning to AGTGTAAC, the “PBM E-score” value was found to be -0.175.

GAATAAGA: the “PBM E-score” value came out at 0.0303.

For the sequence GTGAGCAA, the “PBM E-score” value came to -0.0477.

Regarding AAGGCGGA, the “PBM E-score” value was 0.292.

In the case of GTGTCGGA, the “PBM E-score” value came out at 0.357.

On to TCAGTTCA, for which the “PBM E-score” value came to -0.229.

For AACCCCGA, the “PBM E-score” value turned out to be 0.473.

For the sequence GGGGCGGA, the “PBM E-score” value was 0.293.

With GACCGCAA, the “PBM E-score” value was 0.248.

For the sequence AGGGTCTA, the “PBM E-score” value is -0.0622.

As to CGCCGCGA, the “PBM E-score” value was determined as 0.289.

In the case of CCTCTGAG, the “PBM E-score” value was -0.141.

Consider GAATTCTA, for which the “PBM E-score” value was found to be -0.248.

As for AAGACCAG, the “PBM E-score” value came out at -0.107.

ACCCCCCT: the “PBM E-score” value came to -0.245.

As for AACCGGCA, the “PBM E-score” value is 0.106.

Regarding AGGCCGTG, the “PBM E-score” value was 0.212.

Consider CTCTAGAC, for which the “PBM E-score” value was found to be -0.146.

AACACATA: the “PBM E-score” value turned out to be -0.222.

Consider ATTATACA, for which the “PBM E-score” value was 0.0217.

For the sequence CGCGGTGC, the “PBM E-score” value was 0.378.

For CGCTGTTC, the “PBM E-score” value stood at 0.0181.

With CGGCGGGA, the “PBM E-score” value amounted to 0.347.

In the case of ACTCCGCA, the “PBM E-score” value was 0.259.

With AAGGTGCT, the “PBM E-score” value turned out to be -0.0966.

For the sequence GGCCGTTA, the “PBM E-score” value was 0.213.

In the case of GGCCACGA, the “PBM E-score” value amounted to 0.111.

On to GCGCCGAC, for which the “PBM E-score” value was 0.28.

With AGTCCCGA, the “PBM E-score” value was 0.342.

Consider CTACATGC, for which the “PBM E-score” value turned out to be -0.179.

GACGGACC: the “PBM E-score” value came to 0.316.

Take TCACCGGA: the “PBM E-score” value amounted to 0.343.

As for CCAACACC, the “PBM E-score” value is 0.119.

For AACCCTGG, the “PBM E-score” value was -0.284.

For the sequence GACACCGC, the “PBM E-score” value is 0.454.

AAGACCGG: the “PBM E-score” value was determined as 0.418.

As for AGCCGACG, the “PBM E-score” value was 0.232.

Take TAATACTA: the “PBM E-score” value was -0.0352.

Consider ACACCCGT, for which the “PBM E-score” value is 0.162.

AGAATTCG: the “PBM E-score” value is -0.146.

Take GTCTCCGA: the “PBM E-score” value was 0.23.

Turning to AGGCATCC, the “PBM E-score” value was -0.261.

Consider ACGCCTCT, for which the “PBM E-score” value came out at -0.306.

Consider CCAATGCG, for which the “PBM E-score” value stood at -0.208.

On to ACCGGTGC, for which the “PBM E-score” value is 0.377.

With AGTCGGAG, the “PBM E-score” value is 0.302.

As for AAGCGGAC, the “PBM E-score” value came out at 0.352.

As to CAGGCCCG, the “PBM E-score” value was 0.109.

For the sequence AGCTGGTC, the “PBM E-score” value was found to be -0.26.

For the origin of these results see the supplement of paper PMC3334620.
